# Screening results deposited in PubChem by several laboratories.
# The list is not random: actives were taken first. Their share in the collection is about 22%.
# CYP2C9 inh – blockers of cytochrome P450 2C9 activity – biochemical, luminescence, ADME assay, primary screen. CYP2C9 Supersomes, luciferin-H conversion. inhibition, % at 5 µM. 96,000 compounds, 20% hits. AID 777, 2007;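 active = blocking of liver enzyme CYP2C9 beyond about 50% at 5 µM, limit read from the data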
# E-sel TNF inh – E-selectin induction blockers in HUVEC – imaging, immunofluorescence, high content, primary screen. HUVEC TNFa-induced E-selectin immunofluorescence. inhibition, % at 2 µM. 120,000 compounds, 0.71% hits;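 active = inhibition above the batch mean plus 3 SD, and confirmed as a hit on visual image review, cut at about 43% in these data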;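 also: 0% = TNF-stimulated DMSO wells and 100% = unstimulated control wells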
# CYP2C19 act – human CYP2C19 activators, primary screen, biochemical, luminescence; Cytochrome P450 2C19 (Homo sapiens), P33261; recombinant CYP2C19, luciferin-H EGE luminescence; active compounds read high; 0 = fully inhibited enzyme, 1 = untreated enzyme; activation factor at 5 µM; 96,000 tested, under 10 active;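 active = activation factor of at least 2 at 5 µM in the primary screen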;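 also: 0 = wells with 2.5 mM tranylcypromine and 1 = vehicle-only wells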
# Target sequence (P33261 whole entry, looked up): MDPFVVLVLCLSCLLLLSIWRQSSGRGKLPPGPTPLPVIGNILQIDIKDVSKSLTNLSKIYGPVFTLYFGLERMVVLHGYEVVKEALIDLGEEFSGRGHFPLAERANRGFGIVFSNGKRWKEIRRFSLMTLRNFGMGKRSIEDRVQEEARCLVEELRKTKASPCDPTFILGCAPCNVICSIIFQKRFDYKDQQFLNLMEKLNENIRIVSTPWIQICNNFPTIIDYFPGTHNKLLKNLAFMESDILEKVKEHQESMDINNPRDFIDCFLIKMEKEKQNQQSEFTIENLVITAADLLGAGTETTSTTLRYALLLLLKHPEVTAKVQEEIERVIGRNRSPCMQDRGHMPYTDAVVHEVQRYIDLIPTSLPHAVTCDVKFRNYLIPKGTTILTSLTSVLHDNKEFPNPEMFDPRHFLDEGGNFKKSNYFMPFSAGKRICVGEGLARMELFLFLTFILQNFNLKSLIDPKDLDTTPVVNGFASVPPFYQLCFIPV
# CYP2C19 inh – blockers of cytochrome P450 2C19 activity – biochemical, luminescence, ADME assay, primary screen; inhibition, % at 5 µM; CYP2C19 Supersomes, luciferin-H EGE luminescence, 30 min; P33261; 96,000 compounds, 21% hits; AID 778, 2007;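 active = CYP2C19 inhibition above a set limit at 5 µM in the primary screen, cut at about 50% in these data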;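 also: plate controls were negative control wells for no effect and 2.5 mM tranylcypromine positive control for full effect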
# CYP2C9 act – human CYP2C9 activators, primary screen, biochemical, luminescence; Cytochrome P450 2C9 (Homo sapiens), P11712; recombinant CYP2C9, luciferin-H conversion; active compounds read high; factor 1 = untreated enzyme, 0 = blocked; activation factor at 5 µM; 96,000 compounds, 1.4% hits; AID 1024, 2008;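 active = activation factor of 2 or more for CYP2C9 at a 5 µM dose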;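 also: 0 = sulfaphenazole-blocked wells and 1 = vehicle-only wells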
# cytoskel mod – modifiers of F-actin cytoskeleton organization, primary screen, imaging, HUVEC, phalloidin staining, high-content imaging. inhibition, % at 2 µM. HUVEC TNFa F-actin phalloidin imaging. AID 836, 2007. 91,000 compounds, 0.18% hits;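 active = inhibition above the batch mean plus 3 SD and confirmed as a hit by visual image inspection, cut at about 30% in these data, passing the limit was not always enough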
# * = called active by the depositor; nt = no result given.
SMILES,CYP2C9 inh,E-sel TNF inh,CYP2C19 act,CYP2C19 inh,CYP2C9 act,cytoskel mod
Cc1cc(C)n2nc(C(=O)NCc3ccco3)nc2n1,nt,0.8,nt,nt,nt,20.1
COCCOC(=O)C1=C(N)OC2=C(C(=O)CC(C)(C)C2)C1c1cccnc1 (stereo not drawn),15.7,5.1,0.7,26.6,0.8,-17.2
Cc1nn(-c2cccc(Cl)c2)c2nc(-c3ccncc3)cc(C(=O)N3CCOCC3)c12,nt,-0.9,nt,nt,nt,nt
COc1ccc(/C=N/NC(=O)c2cc(-c3ccc(C)cc3C)nc3ccccc23)cc1COC(C)=O,74.4*,-12.7,0.5,47.4,0.3,-9.9
COc1cc(C)c(C)cc1S(=O)(=O)N1CCN(Cc2ccccc2)CC1,62.6*,-9.0,0.1,88.8*,0.4,-27.8
COC(=O)c1sccc1NC(=O)CN(C)NS(=O)(=O)c1ccc(Cl)cc1,11.1,2.4,0.8,15.3,0.9,17.2
CC1=CC(C)=Nc2ccccc2N1,12.5,3.7,0.9,13.7,0.9,-15.5
O=[N+]([O-])c1cc2c(cc1Br)CCN2,nt,1.3,nt,nt,nt,nt
O=c1c2[nH]c3ccccc3c2ncn1CCC1=CCCCC1,33.7,-13.1,0.3,67.2*,0.7,-7.9
CCOC(=O)c1sc(NC(=O)CSc2nnc(C)s2)c(C(=O)OCC)c1C,88.1*,nt,0.4,62.1*,0.1,40.9
COC(=O)CSc1nc(C)c(Oc2ccccc2)c(=O)[nH]1,-9.4,14.8,0.4,64.0*,1.1,13.0
Cc1ccc(NC(=O)COC(=O)C2CC2C)c(S(=O)(=O)N2CCCCC2)c1 (stereo not drawn),51.1*,23.9,0.3,74.2*,0.5,-9.4
Cc1ccc(Cn2ccc(NC(=O)c3noc4c3CCc3ccccc3-4)n2)cc1,-66.6,24.9,1.1,-10.5,1.7,nt
CN(C)/C=c1\sc2c(C#N)cc(C(=O)c3ccc(Br)cc3)n2c1=O,-2.2,nt,1.1,-5.2,1,nt
CCc1nnc(NC(=O)CSc2nnc(Cc3ccc(OC)cc3)o2)s1,52.8*,-3.4,0.9,13.0,0.5,-18.2
O=C(NCc1ccco1)c1ccc(C(=O)NCc2ccco2)s1,33.0,2.7,1,4.6,0.7,1.3
N/C(=N\c1nc2c(c(=O)[nH]1)CCCC2)Nc1ccccc1Sc1ccccc1,63.3*,12.7,0.5,46.3,0.4,-8.0
Cc1ccc(S(=O)(=O)N2c3cc(C)ccc3OCC2C(C)(C)C)cc1 (stereo not drawn),50.5*,nt,1,4.5,0.5,nt
COc1ccc(N2C(=O)CSC23C(=O)Nc2ccccc23)cc1 (stereo not drawn),nt,21.4,nt,nt,nt,-22.0
CCOc1ccc(NC(=O)CN2CCN(S(=O)(=O)c3ccc(Cl)cc3)CC2)cc1,-9.0,2.7,0.2,80.1*,1.1,23.1
CCCN(c1nc(C)cc(OC)n1)S(=O)(=O)c1ccccc1,nt,5.6,nt,nt,nt,15.4
Cn1c(=O)[nH]c(=O)c2c1nc(N1CCN(Cc3ccccc3)CC1)n2CCSc1ncccn1,49.6,-1.1,0.2,75.4*,0.5,-1.5
COc1cc(S(=O)(=O)N2CCN(c3ccc(F)cc3)CC2)ccc1Cl,-34.8,nt,1,1.7,1.3,-1.6
COc1ccc(CCNC(=O)CN(c2ccc(OC)c(OC)c2)S(C)(=O)=O)cc1,79.6*,32.8,0.6,38.0,0.2,8.9
Cc1ccc(OCC(=O)c2cc(C)n(-c3ccccc3)c2C)c([N+](=O)[O-])n1,nt,17.5,nt,nt,nt,nt
SMILES,CYP2C9 inh,E-sel TNF inh,CYP2C19 act,CYP2C19 inh,CYP2C9 act,cytoskel mod
O=C(CSc1ncnc2c1oc1ccccc12)c1cccs1,45.9,-11.9,0.7,26.7,0.5,4.1
COc1cc(OC)cc(-n2nc(C(=O)N3CC(C)CC(C)C3)c3ccccc3c2=O)c1 (stereo not drawn),nt,-63.7,nt,nt,nt,-34.4
COC(=O)C(CC(C)C)Oc1ccc2c(C)cc(=O)oc2c1 (stereo not drawn),64.7*,-5.0,0.8,19.8,0.4,3.7
O=C(c1ccccc1)N1CC(COc2ccccc2)OC(c2cccnc2)O1 (stereo not drawn),22.7,5.7,0.5,45.2,0.8,-22.6
COc1cc2c(cc1OC)CN(C(=O)CCCOc1ccc(Cl)cc1Cl)CC2,56.6*,-7.3,0.6,42.7,0.4,17.0
CCOc1cc(/C=C2\N=C(C)OC2=O)cc(Br)c1OCCc1ccccc1,70.5*,43.2,0.7,28.5,0.3,-9.3
Cc1ccc(-c2nnc(SCC(=O)Nc3ccc(N4CCOCC4)cc3)o2)cc1,11.4,nt,1,3.4,0.9,-18.0
OC1CCN(C(c2ccc3ncccc3c2)c2nnnn2C2CCCCC2)CC1 (stereo not drawn),-8.4,-7.6,1.1,-14.3,1.1,-15.8
COc1ccc(N2C(=O)C3CCCN3C2=O)cc1 (stereo not drawn),-24.7,8.3,1.1,-11.0,1.2,17.6
CSC1=C(C#N)C(c2ccccc2Cl)C2=C(N1)c1ccccc1C2=O (stereo not drawn),47.3,-27.6,0.5,53.4*,0.5,3.7
CCCCNC(=O)CSc1nc2ccccc2c(=O)n1CC1COc2ccccc2O1 (stereo not drawn),31.6,-7.5,0.3,70.3*,0.7,-8.3
COc1ccc(CCNC(=O)CC2SC(=NCc3ccccc3)NC2=O)cc1 (stereo not drawn),nt,-5.3,nt,nt,nt,nt
CCCC(=O)NC(NC1CCS(=O)(=O)C1)C(Cl)(Cl)Cl (stereo not drawn),nt,-13.8,nt,nt,nt,nt
CC(=O)Nc1ccc(C(=O)/C=C/c2ccco2)cc1,nt,-9.3,nt,nt,nt,nt
CCc1ccc(OCc2ccc(C(=O)NCc3ccccn3)o2)cc1,55.0*,-73.8,0.3,70.8*,0.4,nt
C=C(C)CN(CC)CCC(=O)Nc1ccc(OC)cc1OC,14.0,-10.6,0.6,42.1,0.9,3.7
N#Cc1c2n(c3c(=O)n(Cc4ccc(Cl)cc4)cnc13)CCCC2,62.4*,nt,0,99.9*,0.4,66.0
COc1ccccc1-c1cc(C(F)(F)F)nc(NCc2cccs2)n1,nt,-9.0,nt,nt,nt,nt
Cc1cc(Cl)c(S(=O)(=O)NCc2ccccc2)cc1OCC(N)=O,3.5,-46.5,1,4.4,1,0.2
CCc1ccc(S(=O)(=O)NCCc2csc(-c3ccccc3)n2)s1,74.2*,4.0,0.1,92.7*,0.3,11.9
Cc1ccc(-c2nc(N/N=C/c3ccncc3)c3ccccc3n2)cc1,94.2*,-2.0,0,97.9*,0.1,-10.2
COc1ccc(C)cc1S(=O)(=O)N1CCC(C(=O)NCCC2=CCCCC2)CC1,-211.5,3.7,0.6,35.5,3.1*,-0.5
Cc1nn(-c2ccccc2)c(OC(=O)c2cccs2)c1S(=O)(=O)c1ccc([N+](=O)[O-])cc1,99.4*,8.7,0.5,47.1,0,0.8
